Mdm2 MdmX PPI = inhibitors of human Mdm2-MdmX association, primary screen, cell-based, luminescence, split luciferase, SaOS-2, uHTS. AID 485346, 2010. inhibition, % at 8 µM. SaOS-2 split-luciferase Mdm2/MdmX complementation. Protein Mdm4 (Homo sapiens) + E3 ubiquitin-protein ligase Mdm2 (Homo sapiens), …. 330,000 compounds, 3% hits;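 active = inhibition of at least 50% at 8 µM in the primary screen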
Target sequence (O15151 whole entry, looked up): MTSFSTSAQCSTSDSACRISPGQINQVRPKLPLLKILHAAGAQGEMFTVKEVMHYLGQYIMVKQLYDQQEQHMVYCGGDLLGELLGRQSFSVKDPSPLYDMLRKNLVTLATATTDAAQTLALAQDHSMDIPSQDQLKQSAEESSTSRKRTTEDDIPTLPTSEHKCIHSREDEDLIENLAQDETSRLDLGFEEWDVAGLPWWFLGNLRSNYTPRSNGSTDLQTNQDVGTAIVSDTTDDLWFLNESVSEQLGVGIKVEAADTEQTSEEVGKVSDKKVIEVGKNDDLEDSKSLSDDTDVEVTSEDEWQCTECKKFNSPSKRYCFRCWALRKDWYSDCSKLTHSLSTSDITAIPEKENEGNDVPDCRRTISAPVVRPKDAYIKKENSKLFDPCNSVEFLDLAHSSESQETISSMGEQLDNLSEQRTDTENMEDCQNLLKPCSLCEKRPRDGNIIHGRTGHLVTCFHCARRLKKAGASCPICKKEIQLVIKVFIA
Target sequence (Q00987 whole entry, looked up): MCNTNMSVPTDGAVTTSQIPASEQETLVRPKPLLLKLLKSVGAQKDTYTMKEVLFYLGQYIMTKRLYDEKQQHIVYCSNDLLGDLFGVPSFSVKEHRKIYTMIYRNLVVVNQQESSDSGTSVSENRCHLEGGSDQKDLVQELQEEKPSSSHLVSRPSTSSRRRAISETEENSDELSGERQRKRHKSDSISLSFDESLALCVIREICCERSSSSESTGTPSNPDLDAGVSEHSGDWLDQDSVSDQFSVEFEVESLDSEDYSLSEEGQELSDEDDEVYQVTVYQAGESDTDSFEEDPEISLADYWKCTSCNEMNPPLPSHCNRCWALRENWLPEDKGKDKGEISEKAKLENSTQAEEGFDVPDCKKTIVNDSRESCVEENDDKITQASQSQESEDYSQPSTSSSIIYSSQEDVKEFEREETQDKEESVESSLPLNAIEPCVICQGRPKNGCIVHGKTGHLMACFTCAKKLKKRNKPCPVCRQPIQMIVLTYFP
Jurkat NFkB inh = inhibitors of induced NF-kB luciferase reporter, primary screen, TCR NF-kB activation inhibitor project, cell-based, luminescence, uHTS. Jurkat, PMA/ionomycin-induced NF-kB luciferase reporter. inhibition, % at 4 µM. 330,000 compounds, 0.53% hits; in the data active = inhibition above about 50%
Gli-Sufu block = Gli-Sufu pathway antagonists, primary screen, luciferase luminescence, Sufu-KO-LIGHT cells, uHTS; Sufu-KO-LIGHT fibroblasts, Gli luciferase reporter luminescence; inhibition, % at 5 µM; 340,000 compounds, 0.74% hits; AID 588413, 2011;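 active = inhibition above about 55%, limit read from the data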
Beta cell apopt = inhibitors of cytokine-induced beta cell apoptosis, primary screen, luminescence; INS-1E cytokine-induced death, ATP luminescence, 48 h; percent of positive-control rescue, neutral wells zero; protection from apoptosis, % (no concentration beside the values); 300,000 compounds, 0.8% hits;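 active = Every replicate reaches about 75%, or at least half do and their mean reaches it too, limit read from the data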;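 also: higher means more ATP so stronger rescue from cytokine killing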
CSC inhib = cancer stem cell viability inhibitors, primary screen, luminescence. cancer stem cell-like cells viability. inhibition, % at 7.5 µM. 300,000 compounds, 1.1% hits; in the data active = inhibition above about 75%; tested in HMLE shEcad cells
697 NFkB inh = inhibitors of PMA/ionomycin-induced NF-kB reporter, 697 cells, primary screen, B-cell NF-kB inhibitor project, cell-based, luminescence, uHTS; 697 B-cell NF-kB luciferase reporter, 16 h; inhibition, % at 4 µM; 330,000 compounds, 0.33% hits; in the data active = inhibition above about 35%
697 NFkB conf = PMA/ionomycin-induced NF-kB reporter inhibitors, 697 retest, confirmation, B-cell NF-kB inhibitor project, cell-based, luminescence, single concentration | inhibition, % at 4 µM | shares compounds with 697 NFkB inh | 2,000 compounds, 35% hits | AID 449746, 2010 | 697 B-cell NF-kB luciferase, 16 h; in the data active = inhibition mostly above about 28%, no sharp cut-off; inactive = mostly below about 22%
Mdm2 MdmX conf = Mdm2-MdmX complex disruptors, retested hits, confirmation, luminescence, single concentration; shares compounds with Mdm2 MdmX PPI; Mdm2-MdmX binding, luminescent assay; inhibition, % at 8 µM; 10,000 compounds, 55% hits; AID 489028, 2010; in the data active = inhibition above about 40%
FLuc counter = full-length luciferase signal inhibition, confirmation, counter-screen for Mdm2/MdmX interaction inhibitor project, cell-based, single concentration, SaOS-2; inhibition, % at 8 µM; 6,200 compounds, 77% hits; SaOS-2 full-length luciferase counterscreen, luminescence; shares compounds with Mdm2 MdmX PPI;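 active = mean inhibition at 8 µM reaching about 37%, which flags the compound as non-specific, limit read from the data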;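 also: p53-null SaOS-2 cells with luciferase driven by a doxycycline-inducible promoter; compound on cells about two nights before reading with doxycycline added after day one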
Large screens that a line does not name were inactive (follow-up assays come after a bar, where shown). Hits are enriched below; roughly 4.5% of the tested compounds scored in any of these assays.

Cc1ccc(CC(=O)Nc2nc3c(s2)CCCC3)cc1	Mdm2 MdmX PPI 86.7 | 697 NFkB conf inactive | Mdm2 MdmX conf 79.5 | FLuc counter 37.3
CC(=O)c1sc2nc(-c3cccs3)ccc2c1N	none
COc1cc2c(cc1C1NC(=S)NC(C)=C1C(N)=O)CCCC2 (stereo not drawn)	Mdm2 MdmX PPI 66, 697 NFkB inh 43 (no result: CSC inhib) | 697 NFkB conf inactive | Mdm2 MdmX conf inactive | FLuc counter 86
Cc1ccc(CN2CCN(Cc3cn[nH]c3-c3cccc(F)c3)CC2CCO)o1 (stereo not drawn)	none
CCCCCn1c(CN(C)Cc2ccccc2)nc2c1c(=O)n(C)c(=O)n2C	none (no result: Mdm2 MdmX PPI, Jurkat NFkB inh, Beta cell apopt, CSC inhib, 697 NFkB inh)
O=C(Nc1nc(-c2ccccc2)cs1)c1ccccc1NS(=O)(=O)c1ccc(F)cc1	Mdm2 MdmX PPI 90, Beta cell apopt 90, CSC inhib 121, 697 NFkB inh 47 | 697 NFkB conf 52 | Mdm2 MdmX conf 89 | FLuc counter inactive
O=C(CCCN1C(=O)/C(=C/c2ccccc2Cl)SC1=S)Nc1ccccn1	Mdm2 MdmX PPI 67, 697 NFkB inh 46 (no result: CSC inhib) | 697 NFkB conf 68 | Mdm2 MdmX conf 55 | FLuc counter inactive
COc1ccc(CNC(=O)COC(=O)c2ccc(F)c(S(=O)(=O)N3CCOCC3)c2)cc1	none
COc1cc(OC)cc(C(=O)NNC(=O)C(CCC(N)=O)NS(=O)(=O)c2ccc(Cl)cc2)c1 (stereo not drawn)	none (no result: Mdm2 MdmX PPI, Jurkat NFkB inh, Beta cell apopt, CSC inhib, 697 NFkB inh)
O=C(Nc1ccc(F)cc1F)N1CCCN(c2ccc(C(F)(F)F)cn2)CC1	none
CN(Cc1cccnc1)C(=O)Cc1ccc(NS(=O)(=O)c2cccc(C(F)(F)F)c2)cc1	none
COc1ccccc1OCC(=O)Nc1nc2c(s1)CCCC2	Mdm2 MdmX PPI 50.7 (no result: Beta cell apopt, CSC inhib) | 697 NFkB conf inactive | Mdm2 MdmX conf 58.5 | FLuc counter 83.0
CCCN(CC(=O)Nc1cc(Cl)ccc1Cl)C(=O)c1ccccc1SCC(=O)N1CCCC1	none
CCOc1ccc2nc(NC(=O)c3ccccn3)sc2c1	Mdm2 MdmX PPI 76.2, Beta cell apopt 76.9, CSC inhib 94.2 | 697 NFkB conf inactive | Mdm2 MdmX conf 76.5 | FLuc counter 42.0
CC(C)N(C(=O)CSc1ncnc2sc(-c3ccccc3)cc12)C(C)C	none (no result: CSC inhib)
O=C(O)c1ccc(N/N=C/c2ccc(-c3ccccc3Cl)o2)cc1	none | 697 NFkB conf inactive
COCCNC(=O)c1cc(-c2ccc(-c3ccccc3)cc2)nc2ccccc12	Mdm2 MdmX PPI 88.3 | 697 NFkB conf inactive | Mdm2 MdmX conf 84.0 | FLuc counter 46.0
COc1cc(SC)ccc1C(=O)Nc1ccc(Br)cn1	Mdm2 MdmX PPI 60.4 | 697 NFkB conf inactive | Mdm2 MdmX conf 48.0 | FLuc counter 126.2
O=C(NCc1ccccn1)c1cc(-c2ccc(-c3ccccc3)cc2)nc2ccccc12	Mdm2 MdmX PPI 83.6 | 697 NFkB conf inactive | Mdm2 MdmX conf 60.6 | FLuc counter 54.0
CC(C)(C)c1ccc(/C=C2\SC(=O)N(CCNC(=O)c3cccc(S(=O)(=O)N4CCOCC4)c3)C2=O)cc1	Mdm2 MdmX PPI 70 (no result: Beta cell apopt, CSC inhib) | 697 NFkB conf inactive | Mdm2 MdmX conf 76 | FLuc counter 86

High-throughput results as filed in PubChem.
